This is an account of results in PubChem BioAssay AID1466 (National Center for Advancing Translational Sciences (NCATS), 2008).

Structures are written as SMILES. Out of some 200,000 compounds screened, about 10 (0.005%) were called active. Not shown: some 8% with an inconclusive outcome. Calls follow the shape of the dose curve; as a rule, active = well fitted inhibition curve with a large enough effect; inconclusive = small, poorly fitted or top-dose-only effect, or effect the other way, or another doubt; inactive = no such curve, though single readings can be large or run the other way. Not all results are given here.

The target of the experiment is Lysosomal alpha-glucosidase (Homo sapiens) (UniProt P10253). The experiment can be described thus: qHTS Assay for Inhibitors of Human alpha-Glucosidase as a Potential Chaperone Treatment of Pompe Disease.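 Also: plate controls were uninhibited enzyme wells for no effect and no-enzyme background for full effect.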 The following applies: purified human GAA, 4-MU-alpha-glucoside fluorescence; series mostly up to 76.9 µM. The gist of the method: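 Fluorescence at Ex 365/Em 440 nm from 4-methylumbelliferone reported enzyme activity after 20 min at room temperature. Reactions used 4 nM enzyme and 400 uM substrate at pH 5.0; curves fitted with the Hill equation.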
Turning to `COc1ccc(NC(=O)CSc2ncnc3[nH]ncc23)cc1`, the activity change, negative = inhibition was 5.07% [at 15.4 µM] (inactive).
Then `COc1cc(C(F)(F)F)c(C(=O)N(C)c2ccc(Cl)cc2)cn1`, with “inactive”; and `O=C(CP(=O)(c1ccccc1)c1ccccc1)N1CCOCC1`, with “inactive”; and `S=C(Nc1ccc(Br)cc1Cl)NC1CCN(Cc2ccccc2)CC1`, with “inactive”.
To `CC(NC(=S)Nc1ccc(OC(F)F)cc1)c1ccc(F)cc1` (centres undefined) belongs “inactive”; to `CS(=O)(=O)c1ccc2nc(NC(=O)c3ccc(N4CCCC4=O)cc3)sc2c1`, “inactive”.
As for `CCOCCCNC(=O)C(NC(=O)c1ccccc1O)c1ccccc1` (centres undefined), the activity change, negative = inhibition result is “inactive”.
With `O=C(C1CCN(S(=O)(=O)c2ccc(Br)s2)CC1)N1CCN(C2CCCCC2)CC1`, the activity change, negative = inhibition entry was “inactive”.
Then `Cc1cc(-c2nc(C)c(-c3nnc(SCC(=O)Nc4ccccc4)n3C)s2)no1`, with 3.88% [at 15.4 µM] (inactive); and `CNc1ccc([N+](=O)[O-])cc1C(=O)O`, with “inactive”.
For `CSCC[C@H](NC(=O)NC1CCCC1)C(=O)O`, the activity change, negative = inhibition was -5.49% [at 15.4 µM] (inactive).
To `Cc1ccc(-c2cc(C(=O)NN)n[nH]2)o1` belongs “inactive”.
As to `Cc1cccc(C)c1NC(=O)C1CCCN1C(=O)OC(C)(C)C` (centres undefined), the activity change, negative = inhibition result was “inactive”.
For the compound `Cc1ccc(/C=N/NC(=O)CSc2ccccn2)o1`, the activity change, negative = inhibition was 0.179% [at 15.4 µM] (inactive).
Regarding `CCCCCCCCCCCCC(NC(C)=O)(C(=O)OCC)C(=O)OCC`, the activity change, negative = inhibition result is “inactive”.
Consider `O=C(NCC1CCCO1)c1cc(-c2ccccc2)nc2ccccc12` (centres undefined), for which the activity change, negative = inhibition is -10.8% [at 15.4 µM] (inactive).
Take `FC(F)(F)c1cccc(-c2nc(COc3ccc(Cl)cc3Cl)no2)c1`: the activity change, negative = inhibition result is “inactive”.
On to `COc1ccc(N2CCN(C(=O)CNS(=O)(=O)c3ccc(C)c(C)c3)CC2)cc1`, for which the activity change, negative = inhibition entry was “inactive”.
`C/C(=N\Nc1ncc(Cl)cc1Cl)c1cccs1`: the activity change, negative = inhibition result was “inactive”.
Then `Cc1onc(C(=O)NN)c1C(=O)N1CCN(C(c2ccccc2)c2ccccc2)CC1`, with “inactive”; and `CCOc1ccc2sc(NS(=O)(=O)c3ccc(N)cc3)nc2c1`, with “inactive”; and `CCn1c(SCc2ccccc2)nc2c(c1=O)SCC2`, with “inactive”.
For `Nc1ccccc1Sc1cc(Cl)nnc1Cl`, the activity change, negative = inhibition result was “inactive”.
Consider `Cc1cccc(CSc2nc3c(c(=O)n2C)SCC3)c1`, for which the activity change, negative = inhibition entry was “inactive”.
